The target in assay [1] is Voltage-gated inwardly rectifying potassium channel KCNH2 (Homo sapiens) (UniProt Q12809). The experiment in a line: qHTS Assay for Small Molecule Inhibitors of the Human hERG Channel Activity (AID 588834).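 Further: lower thallium flux fluorescence means stronger hERG block; nearly all actives have a fitted effect of over 50% in size.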 Further: potency means the concentration at half of the fitted maximal effect. In outline:
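hERG block measured as reduced thallium-dye (FluxOR) fluorescence after stimulation buffer addition, read over 2 min. Cells were hERG-BacMam-transduced U2OS exposed to compound ~10 min […]; concentration-response fitted with Hill equation for AC50.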
For orientation: In qHTS, concentration-response curves come from the screen itself.

For assay [2], the target named is Luciferin 4-monooxygenase (Photinus pyralis) (UniProt P08659). The experiment in a line: Biochemical firefly luciferase enzyme assay for NPC (AID 624030). Further: nearly all actives have a fitted effect of over 70% in size. Further: potency means the concentration at half of the fitted maximal effect. In outline: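 Direct inhibition of firefly luciferase enzyme (10 nM final, 50 mM Tris Acetate) assessed by luminescence within 5 minutes. Percent activity scaled between DMSO and PTC124 positive control, with concentration-effect curves classified by fit quality and response.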
Sequence of Luciferin 4-monooxygenase (Photinus pyralis) (P08659 whole entry, looked up): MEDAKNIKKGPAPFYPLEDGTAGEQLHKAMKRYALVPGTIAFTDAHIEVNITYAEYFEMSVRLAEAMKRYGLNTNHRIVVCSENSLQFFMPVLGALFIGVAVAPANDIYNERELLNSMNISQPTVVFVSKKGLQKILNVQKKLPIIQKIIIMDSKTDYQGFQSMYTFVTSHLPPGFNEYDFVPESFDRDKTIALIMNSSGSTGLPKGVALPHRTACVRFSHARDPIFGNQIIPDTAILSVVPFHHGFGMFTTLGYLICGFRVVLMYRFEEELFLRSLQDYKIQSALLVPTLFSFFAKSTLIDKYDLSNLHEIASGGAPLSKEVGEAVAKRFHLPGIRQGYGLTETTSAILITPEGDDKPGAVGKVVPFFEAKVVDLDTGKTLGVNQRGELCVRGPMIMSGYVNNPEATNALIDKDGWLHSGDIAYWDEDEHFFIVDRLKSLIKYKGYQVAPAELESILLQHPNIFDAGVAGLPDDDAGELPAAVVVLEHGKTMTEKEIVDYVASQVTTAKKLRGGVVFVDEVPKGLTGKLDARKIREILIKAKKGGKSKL

Assay [3] in a line: S16 Schwann cell PMP22 intronic element beta-lactamase assay (AID 624044; calls by dose curve; further: nearly all actives have a fitted effect of over 15% in size; further: potency means the concentration at half of the fitted maximal effect). The method in brief: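 Beta-lactamase reporter under a PMP22 intronic regulatory element in stable S16 rat Schwann cells; 24 h compound exposure. 460 nm blue signal normalized between DMSO (0%) and potassium clavulanate, with 535 nm FRET tracking viability; curves classed by r2 and response.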
Assay [4] is described as follows: S16 Schwann cell viability assay (CellTiter-Glo assay) (AID 624031). Further: nearly all actives have a fitted effect of over 70% in size. Further: potency means the concentration at half of the fitted maximal effect. In outline:
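Rat S16 Schwann cells without reporter constructs received compound or DMSO for 24 h at 37 °C under 5% CO2. Cellular ATP was then quantified by CellTiter-Glo luminescence, with vehicle wells defined as 0% activity and cell-free wells as reference.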
(Cellular ATP, detected with luciferase, serves as a proxy for viable cell number.)

The nature of assay [5]: S16 Schwann cell PMP22 intronic element firefly luciferase assay (AID 624032). Further: nearly all actives have a fitted effect of over 30% in size. Further: potency means the concentration at half of the fitted maximal effect. In outline: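 Luciferase reporter of PMP22 intronic-element expression in stably transfected S16 rat Schwann cells, read by ONE-Glo luminescence after 24 h compound exposure at 37 C. Activity scaled between DMSO (0%) and positive-control PTC124; concentration-effect curves quality-classified.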

Assay [6] is described as follows: qHTS assay for small molecule agonists of the antioxidant response element (ARE) signaling pathway (AID 651741; active means well fitted activation curve with a large enough effect in the signal ratio; the % refers to the signal ratio; further: % of control where 0% means no effect). In outline: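 Beta-lactamase reporter under ARE control in HepG2 cells, 2,000 per well, was induced by 16 h compound treatment at 37 C. Read-out was fluorescence from LiveBLAzer B/G FRET substrate after 2 h at room temperature.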
Assay [7] in a line: qHTS assay for small molecule activators of the p53 signaling pathway (AID 651743; active means well fitted activation curve with a large enough effect in the signal ratio, not every such curve was filed as active; the % refers to the signal ratio; further: series mostly up to about 92 µM; % of control where 0% means no effect). The note with it: HCT-116 p53RE-bla, beta-lactamase FRET ratio, 16 h; activation: stronger effect = higher value. The method in brief: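 After 16 hours compound treatment at 37 C, HCT-116 cells stably expressing p53RE-driven beta-lactamase were loaded with LiveBLAzer B/G FRET substrate for 2 hours at room temperature. Fluorescence intensity served as the p53 activation read-out.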

Assay [8] can be described thus: qHTS assay for small molecule activators of the nuclear factor-kappa B (NF-kB) signaling pathway (AID 651749; active means well fitted activation curve with a large enough effect in the signal ratio; the % refers to the signal ratio; further: series mostly up to about 77 µM; % of control where 0% means no effect). The following applies: NF-kB-bla ME-180 cells, beta-lactamase FRET ratio, 16 h; stronger effect = higher value. The method in brief:
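Activation measured after 16 hr compound treatment at 37C, 5% CO2, of 2,000 ME-180 cells/well stably expressing an NF-kB response element–driven beta-lactamase reporter, via FRET-disruption fluorescence.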

Molecules are shown by their SMILES. Several values for one entry are separate records, joined by “and”; a condition that tells them apart may be missing. Equal values may be shown once. Results filed as inconclusive are left out. A number with no mark means an inactive call. Activity calls are given as the source filed them. Unless noted, the call rests on the fitted dose curve; in most records, active means well fitted curve in the direction sought with a large enough effect; inconclusive means small, poorly fitted or top-dose-only effect, or another doubt; inactive means no such curve, though single readings can be large; an effect the other way counts as inactive or inconclusive.

Sequence of Voltage-gated inwardly rectifying potassium channel KCNH2 (Homo sapiens) (Q12809 whole entry, looked up): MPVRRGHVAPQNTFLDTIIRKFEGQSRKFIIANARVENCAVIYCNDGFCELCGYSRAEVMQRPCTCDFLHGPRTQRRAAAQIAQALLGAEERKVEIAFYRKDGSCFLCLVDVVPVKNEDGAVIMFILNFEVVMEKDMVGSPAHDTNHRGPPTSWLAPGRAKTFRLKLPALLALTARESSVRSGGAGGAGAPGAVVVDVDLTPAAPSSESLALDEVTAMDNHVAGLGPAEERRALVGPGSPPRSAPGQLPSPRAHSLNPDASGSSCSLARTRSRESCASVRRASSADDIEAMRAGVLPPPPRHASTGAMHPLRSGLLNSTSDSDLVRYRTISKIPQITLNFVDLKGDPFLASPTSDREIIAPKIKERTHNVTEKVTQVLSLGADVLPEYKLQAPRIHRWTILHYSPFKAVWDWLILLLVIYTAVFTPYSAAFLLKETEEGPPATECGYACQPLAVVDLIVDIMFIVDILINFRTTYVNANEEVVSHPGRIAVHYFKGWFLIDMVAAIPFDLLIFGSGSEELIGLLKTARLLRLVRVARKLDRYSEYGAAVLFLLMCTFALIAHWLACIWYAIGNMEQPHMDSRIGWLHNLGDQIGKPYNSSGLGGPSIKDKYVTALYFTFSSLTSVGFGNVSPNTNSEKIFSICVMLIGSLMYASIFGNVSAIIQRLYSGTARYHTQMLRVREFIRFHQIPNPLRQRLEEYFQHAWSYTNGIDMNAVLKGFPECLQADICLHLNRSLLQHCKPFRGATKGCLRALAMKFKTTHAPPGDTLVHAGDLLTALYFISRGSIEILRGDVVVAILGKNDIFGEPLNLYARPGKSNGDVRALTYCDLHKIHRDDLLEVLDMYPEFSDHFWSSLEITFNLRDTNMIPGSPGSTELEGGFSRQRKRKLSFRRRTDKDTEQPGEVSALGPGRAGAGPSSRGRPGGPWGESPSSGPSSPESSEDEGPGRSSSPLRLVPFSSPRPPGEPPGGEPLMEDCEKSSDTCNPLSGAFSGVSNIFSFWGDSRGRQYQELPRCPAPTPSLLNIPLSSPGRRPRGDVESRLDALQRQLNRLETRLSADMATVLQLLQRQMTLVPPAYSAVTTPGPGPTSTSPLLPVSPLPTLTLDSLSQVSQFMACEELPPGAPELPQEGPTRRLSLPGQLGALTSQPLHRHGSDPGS

`CO[C@H]1C[C@@H]2CC[C@@H](C)[C@@](O)(O2)C(=O)C(=O)N2CCCC[C@H]2C(=O)O[C@H]([C@H](C)C[C@@H]2CC[C@@H](OCCO)[C@H](OC)C2)CC(=O)[C@H](C)/C=C(\C)[C@@H](O)[C@@H](OC)C(=O)[C@H](C)C[C@H](C)/C=C/C=C/C=C/1C`: the Potency entry in assay [1], in assay [2] and in assay [3] was “inactive” each time.

With `CCCCCCCCCCCC[n+]1ccc2ccccc2c1`, the Potency was 3.16 µM (active) in assay [1], 16.1 µM (active) in assay [4], 0.907 µM (active) in assay [5] and 19.9 µM (active) in assay [3]. In assay [2], the Potency entry was “inactive”.

As for `CCN(CC)CCOc1ccc(-c2nc3cc(Cl)ccc3s2)cc1`, the Potency is 5.01 µM (active) in assay [1] and 6.42 µM (active) in assay [2]. Also, the Potency entry in assay [5] and in assay [3] was “inactive” each time.

As to `Nc1c(Br)cc(Br)cc1CNC1CCC(O)CC1` (centres undefined), the Potency result in assay [2], in assay [4], in assay [5] and in assay [3] was “inactive” throughout.

With `CCCC(=O)Nc1ncnc2c1ncn2C1OC2COP(=O)(O)OC2C1OC(=O)CCC` (centres undefined), the Potency entry in assay [2], in assay [4] and in assay [3] was “inactive” throughout. For the same compound, the Potency in assay [5] is 5.73 µM (active).

In the case of `CC1=C(/C=C/C(C)=C/C=C/C(C)=C/C=C/C=C(C)/C=C/C=C(C)/C=C/C2=C(C)C(=O)CCC2(C)C)C(C)(C)CCC1=O`, the Potency entry in assay [1], in assay [2], in assay [4], in assay [5] and in assay [3] was “inactive” each time.

Regarding `CC(C)N=c1cc2n(-c3ccc(Cl)cc3)c3ccccc3nc-2cc1Nc1ccc(Cl)cc1`, the Potency in assay [1] is 7.08 µM (active). Moreover, the Potency result in assay [2], in assay [4] and in assay [3] was “inactive” throughout.

For the compound `CC1=C(/C=C/C(C)=C/C=C/C(C)=C/C=C/C=C(C)/C=C/C=C(C)/C=C/C2=C(C)CCCC2(C)C)C(C)(C)CCC1`, the Potency entry in assay [2], in assay [4] and in assay [5] was “inactive” each time.

Turning to `CCCCCCCCCCCCCCCC(=O)OCC(COC(=O)CCCCCCCCCCCCCCC)OC(=O)CCCCCCCCCCCCCCC`, the Potency entry in assay [2], in assay [4], in assay [5] and in assay [3] was “inactive” in each case.

Take `O=C1C(=O)c2ncccc2-c2cccnc21`: the Potency entry in assay [2] was “inactive”.

Turning to `O=C(O)c1cc(O)c2c(c1)[O][Bi][O]2`, the Potency entry in assay [2], in assay [4], in assay [5] and in assay [3] was “inactive” throughout.

As to `Nc1ncnc2c1ncn2[C@@H]1O[C@H](COP(=O)(O)OP(=O)(O)OP(=O)(O)O)[C@@H](O)[C@H]1O`, the Potency entry in assay [1], in assay [4], in assay [5] and in assay [3] was “inactive” in each case.

Turning to `C=CCSSSCC=C`, the Potency result in assay [1], in assay [2], in assay [5] and in assay [3] was “inactive” in each case.

With `O=C1CSC2(CCN(CCCN3c4ccccc4Sc4ccc(Cl)cc43)CC2)N1`, the Potency result in assay [2] and in assay [3] was “inactive” each time. Also, the Potency in assay [4] and in assay [5] was 32.2 µM (active) each time.

Consider `C#CCOc1ccc2c(C)cc(=O)oc2c1`, for which the Potency entry in assay [1], in assay [2], in assay [4], in assay [5] and in assay [3] was “inactive” each time.

On to `O=C(COc1ccc(Cl)cc1)OCCNC12CC3CC(CC(C3)C1)C2`, for which the Potency entry in assay [2], in assay [4], in assay [5] and in assay [3] was “inactive” in each case.

With `O=S(=O)(O)c1cc(O)c2c(N=Nc3ccc(Nc4ccccc4)c4c(S(=O)(=O)O)cccc34)cc(S(=O)(=O)O)cc2c1`, the Potency result in assay [1] and in assay [3] was “inactive” in each case. The Potency in assay [2] is 32.2 µM (active).

Turning to `CC1=C2[C@@H]([C@H](C)CC[C@H]2/C=C(\C)C(=O)O)[C@H](O)C1`, the Potency result in assay [1] and in assay [6] was “inactive” throughout. The activation was -3.64% in assay [7] and -0.741% in assay [8].

Consider `CC(NNC(=O)c1ccccc1)c1ccccc1` (centres undefined), for which the Potency result in assay [1], in assay [4], in assay [5] and in assay [3] was “inactive” each time.

Take `CCOC(=O)C1=C(C)NC(C)=C(C(=O)OCC)C1c1ccccc1C=CC(=O)OC(C)(C)C`: the Potency result in assay [1], in assay [2] and in assay [3] was “inactive” throughout.

In the case of `CCN(CC)Cc1cc(Nc2ccnc3cc(Cl)ccc23)ccc1O`, the Potency result in assay [2] and in assay [4] was “inactive” in each case.

With `Nc1c(N=Nc2ccc(-c3ccc(N=Nc4cc(S(=O)(=O)O)c5ccccc5c4N)cc3)cc2)cc(S(=O)(=O)O)c2ccccc12`, the Potency result in assay [1], in assay [4] and in assay [3] was “inactive” in each case. In addition, in assay [2], the Potency was 32.2 µM (active).

Regarding `CCNC(=O)[C@@H]1CCCN1C(=O)[C@H](CCCN=C(N)N)NC(=O)[C@H](CC(C)C)NC(=O)[C@@H](Cc1c[nH]c2ccccc12)NC(=O)[C@H](Cc1ccc(O)cc1)NC(=O)[C@H](CO)NC(=O)[C@H](Cc1c[nH]c2ccccc12)NC(=O)[C@H](Cc1cnc[nH]1)NC(=O)[C@@H]1CCC(=O)N1`, the Potency in assay [1] is 2.51 µM (active); in assay [4] it was 6.42 µM (active); in assay [5] it was 4.55 µM (active); in assay [3] it was 22.4 µM (active). Also, in assay [2], the Potency result was “inactive”.

For the compound `COC(F)(F)C(Cl)Cl`, the Potency entry in assay [2], in assay [4], in assay [5] and in assay [3] was “inactive” in each case.

With `CC[N+](C)(C)Cc1ccccc1Br`, the Potency entry in assay [1], in assay [2], in assay [4], in assay [5] and in assay [3] was “inactive” throughout.

On to `COC(=O)CCC(=O)CN`, for which the Potency result in assay [2], in assay [4] and in assay [5] was “inactive” in each case.

Consider `Cc1ccccc1`, for which the Potency result in assay [1], in assay [2], in assay [4] and in assay [6] was “inactive” each time. Besides, the activation in assay [7] is 0.393% and -4.17%.

Source of the values: PubChem BioAssay (NCATS).
